Experimental data taken from PubChem BioAssay (NCATS).
Inconclusive results are not listed. Activity calls are given as the source filed them. Calls come from the whole dose curve; as a rule, active = well fitted inhibition curve with a large enough effect; inconclusive = small, poorly fitted or top-dose-only effect; inactive = flat fitted curve, though single readings scatter.

Legend:
Experiment in all cases: qHTS profiling for inhibitors of Plasmodium falciparum proliferation (AID 504749); note: nearly all actives have a fitted effect of over 60% in size
Conditions in all cases: P. falciparum in erythrocytes, SYBR Green DNA, 72 h; series mostly up to 28.7 µM
7G8 = test system: 7G8
Outline: (§1)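 P. falciparum-infected erythrocytes (0.3% parasitemia, 2.5% hematocrit) incubated with compound 72 h at 37 C, 5% CO2. Parasite DNA detected by SYBR Green after lysis, overnight at room temperature; normalised to 0.29 uM artemisinin and DMSO.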

AA1029 = test system: AA1029
Outline: as §1

CP192 = test system: CP192
Outline: as §1

CP194 = test system: CP194
Outline: as §1

CP203 = test system: CP203
Outline: as §1

CP217 = test system: CP217
Outline: as §1

CP237 = test system: CP237
Outline: as §1

CP250 = test system: CP250
Outline: as §1

CP266 = test system: CP266
Outline: as §1

CP268 = test system: CP268
Outline: as §1

CP269 = test system: CP269
Outline: as §1

CP291 = test system: CP291
Outline: as §1

CP315 = test system: CP315
Outline: as §1

CP329 = test system: CP329
Outline: as §1

DIV30 = test system: DIV30
Outline: as §1

HB3 = test system: HB3
Outline: as §1

JCK = test system: JCK
Outline: as §1

P94_40 = test system: P94_40
Outline: as §1

PC26 = test system: PC26
Outline: as §1

TAB109 = test system: TAB109
Outline: as §1

Measured: Potency

CC(N)C(=O)NCC(=O)NC1CSSCC(C(=O)O)NC(=O)C(CO)NC(=O)C(C(C)O)NC(=O)C(Cc2ccccc2)NC(=O)C(C(C)O)NC(=O)C(CCCCN)NC(=O)C(Cc2c[nH]c3ccccc23)NC(=O)C(Cc2ccccc2)NC(=O)C(Cc2ccccc2)NC(=O)C(CC(N)=O)NC(=O)C(CCCCN)NC1=O (stereo not given)
inactive: all assays above

CNCC(=O)NC(CCCN=C(N)N)C(=O)NC(C(=O)NC(Cc1ccc(O)cc1)C(=O)NC(C(=O)NC(Cc1cnc[nH]1)C(=O)N1CCCC1C(=O)NC(C)C(=O)O)C(C)C)C(C)C (stereo not given)
inactive: all assays above

CCOC(=O)C(CS)NCCN[C@@H](CS)C(=O)OCC (stereo not given in full)
inactive: all assays above

CC(=O)OCC(=O)[C@@]1(O)CCC2C3CCC4=CC(=O)CC[C@]4(C)C3=CC[C@@]21C (stereo not given in full)
inactive: all assays above
